Assay results published in PubChem BioAssay AID488841 (Sanford-Burnham Center for Chemical Genomics, 2010).
In all, about 1,400 compounds went through this assay and about 380 (27%) were called active.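 How the source made its calls: active means mean inhibition above 50% across duplicate retests at 10 µM; inactive means the rest.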 The list shows a part of the results.

experiment: yeast NALP1 reporter signal suppression – S. cerevisiae, luminescence, single concentration, NALP1 inhibitor project, confirmation (AID 488841);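 further: plate controls were DMSO in galactose medium for no effect and cells in plain SD medium for full effect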; conditions: S. cerevisiae NALP1/ASC/Caspase-1 reporter, beta-gal luminescence; at 10 µM; active compounds read high

| Compound | inhibition |
| --- | --- |
| CCCOc1ccc(C(=O)c2nc3c(n2O)CCCCC3)cc1 | 22.7% (inactive) |
| COCc1cc(=O)[nH]c(/N=C(\N)Nc2cccc(C)c2)n1 | 21.6% (inactive) |
| COc1cc2nc(Cl)nc(N3CCN(C)CC3)c2cc1OC | 39.5% (inactive) |
| C=C(C)C(=O)Nc1nnc(-c2cccs2)s1 | 55.5% (active) |
| CCOc1cccc(N2C(=O)CC(N3CCN(c4ccc(S(=O)(=O)CC)cc4)CC3)C2=O)c1 (stereo not drawn) | 30.9% (inactive) |
| Cc1csc(NC(=O)CCc2ccc(S(=O)(=O)N3CCOCC3)cc2)n1 | 30.4% (inactive) |
| CCC(C(=O)OC)n1cnc2scc(-c3ccc(C)c(C)c3)c2c1=O (stereo not drawn) | 98.8% (active) |
| O=C(CCNC(=O)c1ccccc1Cl)Nc1ccc2c(c1)OCO2 | 22.9% (inactive) |
| Cc1cc(Br)ccc1OCCCCN1CCC(C)CC1 | 52.2% (active) |
| O=C1/C(=C/c2cccnc2)SC(=S)N1C1CCS(=O)(=O)C1 (stereo not drawn) | 44.6% (inactive) |
| CCCOc1ccc(C(=O)C(CN2CCCC2)c2ccccc2)cc1 (stereo not drawn) | 50.8% (active) |
| O=c1ncn(-c2cccc(F)c2)c2ncccc12 | 37.1% (inactive) |
| Cc1ccc(/C(N)=N/OC(=O)c2ccc(Cl)cc2Cl)cc1 | 36% (inactive) |
| COc1ccc(CC(C)N2CCN(Cc3ccccc3)CC2)c(OC)c1 (stereo not drawn) | 27.8% (inactive) |
| O=C(Nc1cccc(O)c1)c1cc(-c2ccco2)on1 | 74.8% (active) |
| Oc1ccccc1C1N=C(c2ccccc2)NC(c2ccccc2)=N1 | 16.1% (inactive) |
| CC(CCc1ccccc1)NC(=O)c1cc2sccc2n1C (stereo not drawn) | 46.2% (inactive) |
| Cc1ccc(/C=N/Nc2ccnc3cc(Cl)ccc23)c(C)c1 | 38.3% (inactive) |
| CN1/C(=C\C(=O)Nc2ccc(Cl)cc2)C(C)(C)c2ccccc21 | 42.2% (inactive) |
| CC1=CC(C)(C)Nc2ccc(OC(=O)C(C)N3C(=O)c4ccccc4C3=O)cc21 (stereo not drawn) | 32.8% (inactive) |
| Cc1ccc(OCCCCN2CCCCC2)c(Br)c1 | 41.6% (inactive) |
| CN(C)C(C)(C)C#CCC(c1ccccc1)c1ccccc1 | 61.6% (active) |
| O=C(N/N=C/c1cc(Cl)ccc1O)c1ccc(Br)cc1 | 43.6% (inactive) |
| CC1CC1C(=O)Nc1nc(-c2ccccc2)cs1 (stereo not drawn) | 66.7% (active) |
| CC(=O)c1ccc(S(=O)(=O)N2CCCC2)cc1 | 23.6% (inactive) |
| O=C1C=CCC(/C=C/c2ccccc2)O1 (stereo not drawn) | 69.2% (active) |
| N/C(Cc1ccc(Cl)cc1Cl)=N\OC(=O)c1cccs1 | 51.2% (active) |

| Compound | inhibition |
| --- | --- |
| CCOC(=O)c1ccc(NC(=O)CC2Sc3ncnn3C2=O)cc1 (stereo not drawn) | 70.7% (active) |
| Oc1c(Cl)cc(Cl)c(Cl)c1Cc1c(O)c(Cl)cc(Cl)c1Cl | 99.9% (active) |
| O=C(CN1CCN(c2ccccc2)CC1)Nc1ccc2c(c1)CCC2 | 22.7% (inactive) |
| COc1ccc2cc(/C=N/O)c(Cl)nc2c1 | 46.1% (inactive) |
| FC(F)(F)C(F)(F)c1nnc2ccc(-n3ccnc3)nn12 | 23% (inactive) |
| CC1CCCN(CCOCCOc2ccc(Br)cc2Cl)C1 (stereo not drawn) | 42% (inactive) |
| O=C(O)/C=C/C(=O)OC1CC2CCC1C2 (stereo not drawn) | 24.1% (inactive) |
| Cc1cc(C)c(S(=O)(=O)Nc2ccc(OCC(=O)O)cc2)c(C)c1 | 27.6% (inactive) |
| CNc1nc(SCc2ccccc2Cl)nc2c1CCCC2 | 99% (active) |
| Cc1cccc(N2C(=O)CC(Sc3ccccc3C(=O)O)C2=O)c1 (stereo not drawn) | 42.5% (inactive) |
| Cc1ccc(NC(=O)CSC2=Nc3ccccc3C3CC=NN23)c(C)c1 (stereo not drawn) | 41.9% (inactive) |
| O=C(Nc1cc(N2CCOCC2)ncn1)NC1(C(F)(F)F)Oc2ccc(Cl)cc2O1 (stereo not drawn) | 30.7% (inactive) |
| O=C(Cn1cccc(C(F)(F)F)c1=O)c1ccc(Cl)cc1 | 22% (inactive) |
| COc1ccccc1C/C(N)=N/OC(=O)c1cccc([N+](=O)[O-])c1C | 37.2% (inactive) |
| COc1ccc(-c2cn3cccnc3n2)cc1Br | 78.5% (active) |
| CC(C)OCCCNC(=O)c1cc2c(=O)n(C)c3ccccc3c2n1C | 18.5% (inactive) |
| CCOc1ccccc1NC(=O)/C=C/C(N)=O | 59.6% (active) |
| O=C(NC(=S)NCCCN1CCOCC1)c1ccc([N+](=O)[O-])cc1 | 40% (inactive) |
| CCOC(=O)c1nc(C)sc1-c1ccnn1S(=O)(=O)c1ccc(C)cc1 | 29.4% (inactive) |
| CCOC(=O)NC1(NCc2ccccc2)Oc2ccccc2O1 | 32.2% (inactive) |
| O=C(c1cnn2ccccc12)N1CCc2ccccc21 | 58% (active) |
| CCOc1cc(-c2c(C)c(C)nc(N)c2C#N)ccc1O | 30.4% (inactive) |
| O=C(NNC(=O)c1ccc(-c2ccccc2)cc1)Nc1ccc(F)cc1F | 20.4% (inactive) |
| CC(C)N(C)CCOC(=O)c1ccccc1Br | 30.6% (inactive) |
| CC(=O)NS(=O)(=O)c1ccc(NC(=O)CSc2ccccc2)cc1 | 8.45% (inactive) |
| CC1CN(C(=O)Nc2ccc3c(c2)OCO3)CC(C)O1 (stereo not drawn) | 30.4% (inactive) |
